# Where “and” joins values, the source holds several entries; their conditions need not be identical. Identical values can stand only once. For some assays here: Results with a measured potency or affinity are listed apart. Calls of active or inactive are those of the source. Unless noted, how the calls were made is not given here.
# Columns and labels:
# [1] = polyglutamine-triggered caspase-3 activation inhibitors, cell-based (AID 1583); conditions: polyglutamine-induced caspase-3 activation, cell assay; stronger effect = higher value;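 tested at 10 µM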
# [2] = suppressors of polyQ aggregation in yeast, 75Q-TubU reporter (AID 1593); conditions: Yeast 75Q polyglutamine aggregation reporter
# [3] = rescue of polyQ-huntingtin neuronal dysfunction in worms, whole organism, C. elegans mechanosensory neurons, N-terminal huntingtin (AID 1599); conditions: touch response, stronger effect = higher value
# [4] = inhibitors of mitochondrial cytochrome c release, biochemical, purified mitochondria (AID 1603); conditions: stronger effect = lower value;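 further: mouse liver mitochondria challenged with calcium chloride; signal normalized to the plate average as 100%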
# [5] = inhibitors of polyQ protein aggregation (AID 1604); conditions: polyglutamine-induced protein aggregation inhibition assay; stronger effect = higher value; tested at 2.5 µM
# [6] = enhancers of glutamate uptake in motor neurons, MN-1 cell line (AID 1612); conditions: MN-1 motor neuron cells, stronger effect = higher value;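 further: tested at 1 µM final; 0% = mean of DMSO vehicle wells on each plate; positive means more glutamate uptake than control and negative means less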
# [7] = suppressors of polyglutamine aggregation in yeast, 75Q-TubH (AID 1616); conditions: S. cerevisiae 75Q-TubH polyglutamine aggregation suppression; stronger effect = higher value
# [8] = hESC survival regulators, cell-based (AID 493140); conditions: human embryonic stem cell survival screen; stronger effect = higher value;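 further: cells exposed to compounds for four days before counting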
# [9] = Cy5 fluorescence interference with SSB-bound oligo, artefact control for HCV NS3 helicase inhibitor project, biochemical, NIH Clinical Collection, E. coli SSB (AID 743268)
# [10] = tested on: Hepatitis C virus NS3 helicase; assay: HCV NS3 helicase inhibitors, primary screen, biochemical, fluorescence polarization, NIH Clinical Collection (AID 743270); conditions: NS3 helicase binding to Cy5-dT15 DNA, stronger effect = higher value, concentration not given here
# [11] = target: Single-stranded DNA-binding protein (Escherichia coli (strain K12)) (UniProt P0AGE0); assay: E. coli SSB displacement from DNA, counter-screen for HCV NS3 helicase inhibitor project, biochemical, fluorescence polarization, NIH Clinical Collection (AID 743271; in the data active means inhibition above about 28%); conditions: stronger effect = higher value, concentration not given here
# [12] = fluorescence interference in NS3h assay format, artefact control for HCV NS3 helicase inhibitor project, biochemical, NIH Clinical Collection (AID 743272); conditions: fluorescence interference counterscreen, stronger effect = lower value;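 further: HCV NS3 helicase with a Cy5 labelled single stranded DNA probe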
# [13] = modulation of C. elegans fzo-1 (AID 1259413);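 further: fzo-1 mutant C. elegans worms in liquid wells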; conditions: C. elegans fzo-1 modulator screen, mean read-out; stronger effect = higher value
# [14] = target: NAD(+) hydrolase SARM1 (Homo sapiens) (UniProt Q6SZW1); assay: SARM1 TIR NADase inhibitors, cell lysate, NAD-Glo luminescence (AID 1508614;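 active means compound whose remaining NAD level is above about 45 nM, limit read from the data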); conditions: SAM-TIR HEK293T lysate NADase, at 1 µM, stronger effect = higher value
# [15] = target: Mitogen-activated protein kinase 7 (Homo sapiens) (UniProt Q13164); assay: ERK5 transactivation activators in reporter cells, primary screen, cell-based, HTS (AID 1508626;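 active means luciferase signal above three times the same-plate solvent-only control wells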;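 further: luciferase driven by Gal4-ERK5 fusion binding five Gal4 sites before minimal TATA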); conditions: HeLa Gal4-ERK5 transactivation, 18 h, at 5 µM, stronger effect = higher value
# [16] = viability rescue of complex I mutant cybrids, primary screen, cell-based, galactose medium, ATP luminescence (AID 1645843;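 active means z-score of at least 1.8 in each of two replicates, scored against plate mean and spread of sample wells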;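 further: positive z means more ATP and so rescue of galactose-driven cybrid death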); conditions: complex I mutant cybrid cells, 72 h, stronger effect = higher value
# R275C/beta2Delta = assay: modulators of BK channel variants, profiling panel, selectivity assay, cell-based, U2OS BacMam, thallium flux, beta subunits (AID 1259406;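 active means thallium flux through the channel raised or lowered by more than 3 SD from vehicle-only wells, actives on both sides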;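 further: initial slope of Thallos dye fluorescence rise after thallium is added; log ratio against the mean of 0.3% DMSO vehicle wells on the same plate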); conditions: at 30 µM
# R275C/beta4 = assay: as above; conditions: at 30 µM
# R275C/Slo1WT/beta2 = assay: as above; conditions: at 30 µM
# [17] = ICB984 medulloblastoma cell growth inhibition, synergistic combos for chromothripsis tumors, cisplatin or BGB combos (AID 1671451); conditions: ICB984 medulloblastoma cells, drug combinations, stronger effect = higher value;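 further: cells exposed for 96 hours before readout; 0% = vehicle DMSO and 100% = killing by high DMSO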
# Mitogen-activated protein kinase 7 (Homo sapiens), sequence (Q13164 whole entry, looked up, the tested form may be a part): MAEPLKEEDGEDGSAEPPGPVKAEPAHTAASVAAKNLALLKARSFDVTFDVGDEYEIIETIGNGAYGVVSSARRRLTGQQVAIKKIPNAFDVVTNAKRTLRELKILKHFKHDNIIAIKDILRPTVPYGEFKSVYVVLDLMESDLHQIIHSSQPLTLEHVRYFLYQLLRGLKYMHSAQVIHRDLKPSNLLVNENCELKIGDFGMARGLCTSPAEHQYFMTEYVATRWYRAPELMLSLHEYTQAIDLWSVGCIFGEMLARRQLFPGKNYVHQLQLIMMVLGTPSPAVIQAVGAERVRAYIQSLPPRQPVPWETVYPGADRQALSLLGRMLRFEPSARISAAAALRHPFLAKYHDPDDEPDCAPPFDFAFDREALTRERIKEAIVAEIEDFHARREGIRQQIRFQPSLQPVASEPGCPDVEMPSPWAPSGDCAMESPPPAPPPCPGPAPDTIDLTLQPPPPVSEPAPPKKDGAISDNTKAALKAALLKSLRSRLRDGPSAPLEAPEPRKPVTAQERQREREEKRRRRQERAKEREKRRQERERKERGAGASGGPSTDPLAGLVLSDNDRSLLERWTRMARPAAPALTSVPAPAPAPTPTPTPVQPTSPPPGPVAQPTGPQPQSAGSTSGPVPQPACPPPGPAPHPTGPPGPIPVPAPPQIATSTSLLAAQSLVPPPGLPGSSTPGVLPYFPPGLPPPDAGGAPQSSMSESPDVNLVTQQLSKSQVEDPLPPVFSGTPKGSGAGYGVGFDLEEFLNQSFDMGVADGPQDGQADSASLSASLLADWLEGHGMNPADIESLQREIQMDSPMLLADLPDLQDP
# NAD(+) hydrolase SARM1 (Homo sapiens), sequence (Q6SZW1 whole entry, looked up, the tested form may be a part): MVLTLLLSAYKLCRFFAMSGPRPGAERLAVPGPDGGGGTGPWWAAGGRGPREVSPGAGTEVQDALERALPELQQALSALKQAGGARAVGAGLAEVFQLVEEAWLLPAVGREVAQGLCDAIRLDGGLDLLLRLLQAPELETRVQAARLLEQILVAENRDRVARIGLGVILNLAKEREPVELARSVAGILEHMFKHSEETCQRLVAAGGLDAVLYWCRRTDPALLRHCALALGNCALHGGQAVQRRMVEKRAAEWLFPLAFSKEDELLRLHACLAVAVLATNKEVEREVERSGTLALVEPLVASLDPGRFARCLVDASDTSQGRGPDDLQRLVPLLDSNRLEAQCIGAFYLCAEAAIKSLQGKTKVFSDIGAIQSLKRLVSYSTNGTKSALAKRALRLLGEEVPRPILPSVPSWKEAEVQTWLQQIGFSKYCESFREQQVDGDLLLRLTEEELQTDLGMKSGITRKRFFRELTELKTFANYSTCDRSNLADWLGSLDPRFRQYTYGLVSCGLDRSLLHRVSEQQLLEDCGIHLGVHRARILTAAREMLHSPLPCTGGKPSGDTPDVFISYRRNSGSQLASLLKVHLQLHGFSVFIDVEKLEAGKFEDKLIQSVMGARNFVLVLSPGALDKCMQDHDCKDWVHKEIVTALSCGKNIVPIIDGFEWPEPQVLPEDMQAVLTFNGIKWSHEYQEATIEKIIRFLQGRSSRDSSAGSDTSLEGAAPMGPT
compound,measurement,setting,value
c1ccc2[nH]c(-c3cscn3)nc2c1,inhibition,[1],-3.31%
same,score,[2],0.53
same,rescue above control,[3],-3.36
same,cytochrome c release ratio,[4],1.13
same,inhibition of aggregation,[5],30.1%
same,glutamate uptake change,[6],-14%
same,aggregation suppression score,[7],0.142
same,survival,[8],7.75 (inactive)
same,fluorescence ratio,[9],1.06 (inactive)
same,inhibition,[10],0.45% (inactive)
same,inhibition,[11],-0.48% (inactive)
same,fluorescence ratio,[12],0.97 (inactive)
same,mean signal,[13],278 (inactive)
same,remaining NAD,[14],10 nM (inactive)
same,luciferase signal,[15],12 AU (inactive)
same,z-score,[16],0.46 (inactive)
same,log fold change Tl+ flux,R275C/beta2Delta,-0.0148 (inactive)
same,log fold change Tl+ flux,R275C/beta4,-0.00629 (inactive)
same,log fold change Tl+ flux,R275C/Slo1WT/beta2,0.0186 (inactive)
Cc1ccc(C)c(OCCCC(C)(C)C(=O)O)c1,inhibition,[1],5.02%
same,score,[2],-0.33
same,rescue above control,[3],6.5
same,cytochrome c release ratio,[4],0.86
same,inhibition of aggregation,[5],39.4%
same,glutamate uptake change,[6],0.82%
same,aggregation suppression score,[7],-0.02
same,survival,[8],20.8 (inactive)
same,fluorescence ratio,[9],1.06 (inactive)
same,inhibition,[10],0.45% (inactive)
same,inhibition,[11],1.05% (inactive)
same,fluorescence ratio,[12],0.96 (inactive)
same,mean signal,[13],239 (inactive)
same,remaining NAD,[14],10 nM (inactive)
same,luciferase signal,[15],128 AU (inactive)
same,z-score,[16],0.125 (inactive) and 0.18 (inactive)
same,log fold change Tl+ flux,R275C/beta2Delta,0.0312 (inactive)
same,log fold change Tl+ flux,R275C/beta4,-0.0122 (inactive)
same,log fold change Tl+ flux,R275C/Slo1WT/beta2,0.088 (inactive)
COC1=CC(=O)C[C@@H](C)[C@]12Oc1c(Cl)c(OC)cc(OC)c1C2=O,inhibition,[1],4.47%
same,score,[2],1
same,rescue above control,[3],-5.31
same,cytochrome c release ratio,[4],1.14
same,inhibition of aggregation,[5],56.8%
same,glutamate uptake change,[6],-9%
same,aggregation suppression score,[7],1.07
same,fluorescence ratio,[9],1 (inactive)
same,inhibition,[10],-4.09% (inactive)
same,inhibition,[11],-3.53% (inactive)
same,fluorescence ratio,[12],1 (inactive)
same,mean signal,[13],231 (inactive)
same,remaining NAD,[14],10 nM (inactive)
same,luciferase signal,[15],104 AU (inactive)
same,z-score,[16],1.05 (inactive)
same,log fold change Tl+ flux,R275C/beta2Delta,-0.00445 (inactive)
same,log fold change Tl+ flux,R275C/beta4,-0.0288 (inactive)
same,log fold change Tl+ flux,R275C/Slo1WT/beta2,0.00636 (inactive)
COC(=O)Nc1nc2ccc(C(=O)c3ccccc3)cc2[nH]1,inhibition,[1],-5.42%
same,score,[2],0.63
same,rescue above control,[3],-9.11
same,cytochrome c release ratio,[4],0.9
same,inhibition of aggregation,[5],83.3%
same,glutamate uptake change,[6],-29.4%
same,aggregation suppression score,[7],0.598
same,survival,[8],1 (inactive)
same,fluorescence ratio,[9],1.04 (inactive)
same,inhibition,[10],-15.9% (inactive)
same,inhibition,[11],-8.87% (inactive)
same,fluorescence ratio,[12],0.98 (inactive)
same,mean signal,[13],274 (inactive)
same,remaining NAD,[14],10 nM (inactive)
same,luciferase signal,[15],28 AU (inactive)
same,z-score,[16],0.145 (inactive) and 0.665 (inactive) and -1.08 (inactive)
same,log fold change Tl+ flux,R275C/beta2Delta,-0.00163 (inactive)
same,log fold change Tl+ flux,R275C/beta4,-0.0663 (inactive)
same,log fold change Tl+ flux,R275C/Slo1WT/beta2,0.008 (inactive)
CCn1cc(C(=O)O)c(=O)c2cc(F)c(N3CCN(C)CC3)cc21,mean signal,[13],261 (inactive)
same,remaining NAD,[14],10 nM (inactive)
same,luciferase signal,[15],56 AU (inactive)
same,z-score,[16],0.7 (inactive) and 0.275 (inactive)
same,inhibition,"[17]; BGB IC20 combo, at 0.005 µM",-18.1% and 6.69%
same,inhibition,"[17]; BGB IC40 combo, at 0.005 µM",-42.4% and -0.345%
same,inhibition,"[17]; BGB IC40 combo, at 0.05 µM",-41% and 23.4%
same,inhibition,[17]; at 0.5 µM,-41.8% (inactive) and -20.7% (inactive)
same,inhibition,"[17]; cisplatin combo, at 0.05 µM",-41% and 21.2%
same,inhibition,"[17]; cisplatin combo, at 0.5 µM",-53.3% and -24%
same,inhibition,"[17]; cisplatin combo, at 5 µM",-34.1% and -14.2%
same,inhibition,"[17]; measured here: 5 uM single agent, at 5 µM",-3.29% and -1.89%
same,log fold change Tl+ flux,R275C/beta2Delta,-0.0279 (inactive)
same,log fold change Tl+ flux,R275C/beta4,0.00214 (inactive)
same,log fold change Tl+ flux,R275C/Slo1WT/beta2,0.067 (inactive)
CN(C)CCOC(c1ccc(Cl)cc1)c1ccccn1 (stereo not drawn),inhibition,[1],-21.2%
same,score,[2],1.7
same,rescue above control,[3],-1.97
same,cytochrome c release ratio,[4],0.83
same,inhibition of aggregation,[5],44.8%
same,glutamate uptake change,[6],21.1%
same,aggregation suppression score,[7],1.21
same,survival,[8],2.92 (inactive)
same,fluorescence ratio,[9],1.05 (inactive)
same,inhibition,[10],-5% (inactive)
same,inhibition,[11],-3.53% (inactive)
same,fluorescence ratio,[12],1.03 (inactive)
same,mean signal,[13],244 (inactive)
same,remaining NAD,[14],10 nM (inactive)
same,luciferase signal,[15],88 AU (inactive)
same,z-score,[16],1.09 (inactive)
same,log fold change Tl+ flux,R275C/beta2Delta,0.0559 (inactive)
same,log fold change Tl+ flux,R275C/beta4,0.0288 (inactive)
same,log fold change Tl+ flux,R275C/Slo1WT/beta2,-0.0144 (inactive)
OC(CCN1CCCC1)(c1ccccc1)C1CCCCC1 (stereo not drawn),inhibition,[1],2.81%
same,score,[2],1.52
same,rescue above control,[3],0.33
same,cytochrome c release ratio,[4],0.63
same,inhibition of aggregation,[5],69.2%
same,glutamate uptake change,[6],2.81%
same,aggregation suppression score,[7],1.66
same,survival,[8],7.33 (inactive)
same,fluorescence ratio,[9],1.04 (inactive)
same,inhibition,[10],-3.18% (inactive)
same,inhibition,[11],-3.53% (inactive)
same,fluorescence ratio,[12],1.03 (inactive)
same,mean signal,[13],232 (inactive)
same,remaining NAD,[14],10 nM (inactive)
same,luciferase signal,[15],44 AU (inactive)
same,z-score,[16],-0.65 (inactive)
same,log fold change Tl+ flux,R275C/beta2Delta,-0.0288 (inactive)
same,log fold change Tl+ flux,R275C/beta4,0.068 (inactive)
same,log fold change Tl+ flux,R275C/Slo1WT/beta2,-0.0137 (inactive)
COc1ccccc1OCC(O)COC(N)=O (stereo not drawn),inhibition,[1],-7.05%
same,score,[2],1.41
same,rescue above control,[3],1.68
same,cytochrome c release ratio,[4],0.96
same,inhibition of aggregation,[5],88.8%
same,glutamate uptake change,[6],-5.42%
same,aggregation suppression score,[7],1.52
same,survival,[8],33.1 (inactive)
same,fluorescence ratio,[9],1 (inactive)
same,inhibition,[10],-1.36% (inactive)
same,inhibition,[11],-1.24% (inactive)
same,fluorescence ratio,[12],1 (inactive)
same,mean signal,[13],264 (inactive)
same,remaining NAD,[14],10 nM (inactive)
same,luciferase signal,[15],56 AU (inactive)
same,z-score,[16],0.945 (inactive)
same,log fold change Tl+ flux,R275C/beta2Delta,-0.018 (inactive)
same,log fold change Tl+ flux,R275C/beta4,0.0404 (inactive)
same,log fold change Tl+ flux,R275C/Slo1WT/beta2,0.0176 (inactive)
NC(=O)N1c2ccccc2CC(=O)c2ccccc21,fluorescence ratio,[9],0.99 (inactive)
same,inhibition,[10],-5.15% (inactive)
same,inhibition,[11],-2.41% (inactive)
same,fluorescence ratio,[12],0.97 (inactive)
same,mean signal,[13],241 (inactive)
same,remaining NAD,[14],10 nM (inactive)
same,luciferase signal,[15],56 AU (inactive)
same,z-score,[16],-1.62 (inactive) and -0.18 (inactive)
same,log fold change Tl+ flux,R275C/beta2Delta,0.1 (active)
same,log fold change Tl+ flux,R275C/beta4,-0.00127 (inactive)
same,log fold change Tl+ flux,R275C/Slo1WT/beta2,0.048 (inactive)
